Reference: the supplement of paper PMC12067926
Values without a mark were called inactive.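 How the source made its calls: active = growth AUC significantly below the DMSO wells by Dunnett test; inactive = the rest.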

Key:
Experiment in all cases: relative growth (AUC of 72 h growth curve relative to DMSO control, dAUC) (ratio); higher = more growth (less inhibition), active = hit call of the paper
Details in all cases: 20 µM
[1] = system: Aeromonas 1 (Aeromonas sp. AE235)
How it was run: (§1)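 Whole sediment communities and bacterial isolates from Icelandic stream sediments and Silwood Park soil were brought to carrying capacity in Luria–Bertani medium. They were then diluted 1:100 into 96-well plates with each chemical at 20 µM in 1% DMSO, and A600 was recorded every hour for 72 h. The area under each growth curve, integrated by spline, was averaged across three biological replicates. This figure, divided by the mean of the DMSO controls, gives relative growth (dAUC).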

[2] = system: Aeromonas 2 (Aeromonas sobria)
How it was run: as §1

[3] = system: Aeromonas 3 (Aeromonas popoffii)
How it was run: as §1

[4] = system: Argrobacterium 1 (Agrobacterium sp.)
How it was run: as §1

[5] = system: Arthrobacter 1 (Arthrobacter humicola)
How it was run: as §1

[6] = system: Arthrobacter 2 (Arthrobacter humicola)
How it was run: as §1

[7] = system: Arthrobacter 3 (Arthrobacter sp.)
How it was run: as §1

Community 4 = system: Community 4
How it was run: as §1

Community 6 = system: Community 6
How it was run: as §1

Community 7 = system: Community 7
How it was run: as §1

Community 8 = system: Community 8
How it was run: as §1

Community 9 = system: Community 9
How it was run: as §1

[8] = system: Flavobacterium 1 (Flavobacterium glaciei)
How it was run: as §1

[9] = system: Flavobacterium 2 (Flavobacterium succinicans)
How it was run: as §1

[10] = system: Hymenobacter 1 (Hymenobacter glaciei)
How it was run: as §1

[11] = system: Microbacterium 1 (Microbacterium arborescens)
How it was run: as §1

[12] = system: Neobacillus 1 (Neobacillus soli)
How it was run: as §1

[13] = system: Oryzobacter 1 (Oryzobacter terrae)
How it was run: as §1

[14] = system: Paenibacillus 1 (Paenibacillus castaneae)
How it was run: as §1

Question: Which relative growth [1] does the source give for `CC(C)N(C(=O)COc1nnc(C(F)(F)F)s1)c1ccc(F)cc1` here?
Answer: 1.04

Question: And the relative growth [2]?
Answer: 0.994

Question: What about the relative growth [3] of the same compound?
Answer: 0.973

Question: And the relative growth [4]?
Answer: 1.02

Question: What about the relative growth [5] of the same compound?
Answer: 1.05

Question: What about the relative growth [6] of the same compound?
Answer: 0.894

Question: What about the relative growth [7] of the same compound?
Answer: 1.02

Question: And the relative growth (Community 4)?
Answer: 1.04

Question: And the relative growth (Community 6)?
Answer: 0.92

Question: What about the relative growth (Community 7) of the same compound?
Answer: 1.13

Question: What about the relative growth (Community 8) of the same compound?
Answer: 1.02

Question: And the relative growth (Community 9)?
Answer: 0.986

Question: And the relative growth [8]?
Answer: 1.01

Question: And the relative growth [9]?
Answer: 0.927

Question: What about the relative growth [10] of the same compound?
Answer: 0.849

Question: And the relative growth [11]?
Answer: 1.04

Question: And the relative growth [12]?
Answer: 0.965

Question: And the relative growth [13]?
Answer: 1.16

Question: What about the relative growth [14] of the same compound?
Answer: 0.899

Question: With `N#Cc1sc2c(=O)c3ccccc3c(=O)c=2sc1C#N` as the compound, how does the relative growth [1] read?
Answer: 0.852

Question: What about the relative growth [2] of the same compound?
Answer: 0.905

Question: What about the relative growth [3] of the same compound?
Answer: 1.07

Question: And the relative growth [4]?
Answer: 1.09

Question: What about the relative growth [5] of the same compound?
Answer: 0.649 (active)

Question: What about the relative growth [6] of the same compound?
Answer: 0.193 (active)

Question: And the relative growth [7]?
Answer: 0.557 (active)

Question: And the relative growth (Community 4)?
Answer: 1.12

Question: And the relative growth (Community 6)?
Answer: 1.12

Question: And the relative growth (Community 7)?
Answer: 1.06

Question: And the relative growth (Community 8)?
Answer: 1.06

Question: What about the relative growth (Community 9) of the same compound?
Answer: 1.09

Question: What about the relative growth [8] of the same compound?
Answer: 0.359 (active)

Question: What about the relative growth [9] of the same compound?
Answer: 1.05

Question: And the relative growth [10]?
Answer: 0.709

Question: And the relative growth [11]?
Answer: 0.965

Question: What about the relative growth [12] of the same compound?
Answer: 1

Question: What about the relative growth [13] of the same compound?
Answer: 0.898

Question: And the relative growth [14]?
Answer: 0.928

Question: Which results are given for `CC1=NNC(=O)N(/N=C/c2cccnc2)C1`?
Answer: relative growth [1]: 1.04; relative growth [2]: 1.04; relative growth [3]: 1.04; relative growth [4]: 0.954; relative growth [5]: 1.13; relative growth [6]: 1.13; relative growth [7]: 1.05; relative growth (Community 4): 1.1; relative growth (Community 6): 1.14; relative growth (Community 7): 0.897; relative growth (Community 8): 0.918; relative growth (Community 9): 1.2; relative growth [8]: 1.04; relative growth [9]: 1.05; relative growth [10]: 1.12; relative growth [11]: 1; relative growth [12]: 1.16; relative growth [13]: 1.01; relative growth [14]: 1.06

Question: With `CC(COc1ccc(Oc2ccccc2)cc1)Oc1ccccn1` (stereo unspecified) as the compound, how does the relative growth [1] read?
Answer: 1.04

Question: And the relative growth [2]?
Answer: 0.997

Question: What about the relative growth [3] of the same compound?
Answer: 1.08

Question: And the relative growth [4]?
Answer: 1.09

Question: And the relative growth [5]?
Answer: 1.11

Question: And the relative growth [6]?
Answer: 0.937

Question: What about the relative growth [7] of the same compound?
Answer: 0.925

Question: And the relative growth (Community 4)?
Answer: 1.08

Question: What about the relative growth (Community 6) of the same compound?
Answer: 1.07

Question: What about the relative growth (Community 7) of the same compound?
Answer: 1.05

Question: What about the relative growth (Community 8) of the same compound?
Answer: 1.06

Question: And the relative growth (Community 9)?
Answer: 1.04

Question: And the relative growth [8]?
Answer: 0.975

Question: And the relative growth [9]?
Answer: 1.02

Question: What about the relative growth [10] of the same compound?
Answer: 1.07

Question: And the relative growth [11]?
Answer: 1.05

Question: And the relative growth [12]?
Answer: 1.09

Question: And the relative growth [13]?
Answer: 1.11

Question: And the relative growth [14]?
Answer: 1.05
